Data as given in PubChem BioAssay (NCATS).
Inconclusive results are not listed. Calls of active or inactive are those of the source. Calls follow the shape of the dose curve; as a rule, active = well fitted curve in the direction sought with a large enough effect; inconclusive = small, poorly fitted or top-dose-only effect, or another doubt; inactive = no such curve, though single readings can be large; an effect the other way counts as inactive or inconclusive.

Key:
[1] = biological target: Cytochrome P450 3A4 (Homo sapiens) (UniProt P08684); test: qHTS Assay for Inhibitors and Substrates of Cytochrome P450 3A4 (AID 884); also: potency is read from the fitted curve at half-maximal effect; nearly all actives have a fitted effect of over 50% in size
Summary of the method: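 20 nM human CYP3A4 with 25 uM Luciferin-PPXE (at KM) in 200 mM KPO4, preincubated 10 min with compound; NADPH regeneration started a 60 min RT reaction. Luciferin detected by luminescence, normalized to 57 uM ketoconazole as full inhibition.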

[2] = biological target: Cytochrome P450 3A4 (Homo sapiens) (UniProt P08684); test: qHTS Assay for Activators of Cytochrome P450 3A4 (AID 885); also: nearly all actives have a fitted effect of over 65% in size
Summary of the method: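 Signal was normalized against complete inhibition by 57 uM ketoconazole. The reaction used 20nM CYP3A4 with 25uM Luciferin-PPXE, 10-min compound preincubation and a 60-min NADPH-supported step at RT.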

Chain of Cytochrome P450 3A4 (Homo sapiens) (P08684 whole entry, looked up): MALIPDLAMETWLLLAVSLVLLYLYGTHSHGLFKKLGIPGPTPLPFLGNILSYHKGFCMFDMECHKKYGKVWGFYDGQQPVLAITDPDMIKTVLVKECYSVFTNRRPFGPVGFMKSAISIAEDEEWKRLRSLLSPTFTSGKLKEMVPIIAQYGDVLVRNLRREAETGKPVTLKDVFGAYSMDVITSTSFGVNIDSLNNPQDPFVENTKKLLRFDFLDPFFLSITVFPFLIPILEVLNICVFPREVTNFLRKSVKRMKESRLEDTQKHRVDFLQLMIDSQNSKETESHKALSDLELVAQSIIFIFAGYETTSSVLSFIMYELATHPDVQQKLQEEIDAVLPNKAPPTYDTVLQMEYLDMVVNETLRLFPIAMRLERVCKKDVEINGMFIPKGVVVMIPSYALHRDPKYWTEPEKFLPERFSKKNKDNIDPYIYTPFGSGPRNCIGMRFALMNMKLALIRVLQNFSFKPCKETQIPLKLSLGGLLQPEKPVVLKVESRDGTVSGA

| SMILES | Potency [1] | Potency [2] | activity change, positive = activation [2] |
| --- | --- | --- | --- |
| C[C@H]1C2=C3C(C[C@H]4C(=O)N(c5ccccc5)C(=O)[C@H]4[C@H]3[C@@]3(Cc4ccccc4)C(=NCCc4c[nH]c5ccccc45)OC(=O)N3C2=O)[C@H]2C(=O)N(c3ccccc3)C(=O)[C@H]21 (stereo partly drawn) | 2.51 µM (active) | inactive | – |
| COC(=O)c1ccc(C23CC4(C2)[C@H](CN(Cc2cccnc2)[C@@H]4c2ccccc2)C3c2ccccc2)cc1 (stereo partly drawn) | 3.98 µM (active) | inactive | – |
| c1ccc(C2[C@H]3CN(CC4CCCCC4)[C@H](c4ccccc4)C34CC2(c2cccnc2)C4)cc1 (stereo partly drawn) | 12.6 µM (active) | inactive | – |
| C#CCCCO/N=C1/C[C@@H](O)[C@@H](O)[C@@H]2[C@H]3C(=O)N(c4ccc(F)cc4F)C(=O)[C@@H]3CC[C@@H]12 | 3.16 µM (active) | – | -61.6% [at 11.4 µM] (inactive) |
| O=C1[C@H]2[C@H]3[C@H](O)[C@H](O)C/C(=N/OC[C@@H](O)COCc4ccco4)[C@H]3CC[C@@H]2C(=O)N1Cc1ccc2c(c1)OCO2 | 3.16 µM (active) | – | -88.1% [at 11.4 µM] (inactive) |
| CCCNC(=O)OC[C@@H]1O[C@H](CCO/N=C(\C)CCN2CCCc3nc(C)c(C)cc32)C=C[C@@H]1Oc1ccc(OC)cc1 | 3.98 µM (active) | – | -70.1% [at 11.4 µM] (inactive) |
| CC(C)(C)N1C(=O)[C@H]2[C@H]3[C@H](O)[C@H](O)C/C(=N/OC[C@@H](O)COCc4ccco4)[C@@H]3CC[C@@H]2C1=O | 5.01 µM (active) | – | -87.2% [at 11.4 µM] (inactive) |
| C#CCCCO/N=C1/C[C@@H](O)[C@@H](O)[C@@H]2[C@@H]3C(=O)N([C@@H](C)c4ccccc4)C(=O)[C@H]3CC[C@@H]12 | 3.98 µM (active) | – | -86% [at 11.4 µM] (inactive) |
| C#CCCCO/N=C1/C[C@@H](O)[C@@H](O)[C@@H]2[C@@H]3C(=O)N([C@@H](C)c4ccccc4)C(=O)[C@H]3CC[C@H]12 | 3.98 µM (active) | – | -89.1% [at 11.4 µM] (inactive) |
| CCC1=C(OC(=O)N(CC)CC)N2C(=O)OC(=NCCOC)[C@]2(C)[C@H]2C1=CC[C@H]1C(=O)N(CC(=O)OC)C(=O)[C@H]12 | 10 µM (active) | inactive | – |
| COC(=O)c1ccc(C23CC4(C2)[C@H](CN(CC2CCCCC2)[C@@H]4c2ccccc2)C3c2ccc(Cl)nc2)cc1 (stereo partly drawn) | 25.1 µM (active) | inactive | – |
| O=c1oc2ccccc2c2oc3cc(O)c(O)cc3c12 | 20 µM (active) | inactive | – |
| CCC1=C2CC[C@H]3C(=O)N(CC(=O)OC)C(=O)[C@H]3[C@H]2[C@@]2(C)C(=O)N(Cc3ccccc3)C(=O)N2C1=O | 15.8 µM (active) | inactive | – |
| COC(=O)[C@@H]1C[C@H]2CC[C@H](O)C[C@H]2N1Cc1ccc(Cl)cc1 | 12.6 µM (active) | inactive | – |
| CCCNC(=O)OC[C@@H]1O[C@H](CCO/N=C(\C)CCC(=O)OC[C@@H]2O[C@H](c3ccccc3)C=C[C@@H]2Oc2ccc(OC)cc2)C=C[C@@H]1Oc1ccc(OC)cc1 | 5.01 µM (active) | – | -87% [at 11.4 µM] (inactive) |
| Cc1ccc(S(=O)(=O)N[C@H]2COC(=O)C/C=C\[C@@H](C)[C@H](NS(=O)(=O)c3ccc(C)cc3)COC(=O)C/C=C\[C@H]2C)cc1 | 3.16 µM (active) | – | -62.5% [at 11.4 µM] (inactive) |
| COC(=O)[C@@H]1C[C@@H]2CC[C@@H](O)C[C@@H]2N1Cc1ccc(Cl)cc1 | 15.8 µM (active) | inactive | – |
| O=C(N/N=C1/C[C@@H](O)[C@@H](O)[C@@H]2[C@@H]3C(=O)N(Cc4ccc5c(c4)OCO5)C(=O)[C@H]3CC[C@H]12)OCc1ccccc1 | 3.98 µM (active) | – | -89.7% [at 11.4 µM] (inactive) |
| COC(=O)[C@@H]1C[C@H]2CC[C@H](O)C[C@H]2N1Cc1c(F)cccc1Cl | 15.8 µM (active) | inactive | – |
| CCC1=C(OC(=O)N(CC)CC)N2C(=O)OC(=NCCc3c[nH]c4ccccc34)[C@]2(Cc2ccccc2)[C@H]2C1=CC[C@H]1C(=O)N(CC)C(=O)[C@H]12 | 2 µM (active) | inactive | – |
| CCCNC(=O)OC[C@@H]1O[C@H](CCO/N=C(\C)CCN2CCCCc3nc(C)c(C)cc32)C=C[C@@H]1Oc1ccc(OC)cc1 | 3.16 µM (active) | – | -95.5% [at 11.4 µM] (inactive) |
| NC(N)=NCCC[C@H](NC(=O)CC1(CC(=O)N2CCN(C3c4ccccc4NC(=O)c4ccccc43)CC2)CCCC1)C(=O)NCCn1c(=O)n(-c2ccccc2)n(-c2ccccc2)c1=O (stereo partly drawn) | 12.6 µM (active) | inactive | – |
| COc1c(O)c(O)cc2c1oc1c3cc(C)ccc3oc(=O)c21 | 25.1 µM (active) | inactive | – |
| c1ccc(C2[C@H]3CN(Cc4cccnc4)[C@H](c4ccccc4)C34CC2(c2ccccc2)C4)cc1 (stereo partly drawn) | 1.58 µM (active) | inactive | – |
| O=C1[C@H]2[C@H]3[C@H](O)[C@H](O)C/C(=N/OCc4ccccc4)[C@@H]3CC[C@@H]2C(=O)N1Cc1ccc2c(c1)OCO2 | 2 µM (active) | – | -100% [at 11.4 µM] (inactive) |

| SMILES | Potency [1] | Potency [2] | activity change, positive = activation [2] |
| --- | --- | --- | --- |
| COC(=O)c1cccc(C23CC4(C2)[C@H](CN(Cc2ccc(C(F)(F)F)cc2)[C@@H]4c2ccccc2)C3c2ccccc2)c1 (stereo partly drawn) | 12.6 µM (active) | inactive | – |
| O=C1[C@H]2[C@H]3[C@H](O)[C@H](O)C/C(=N/OC[C@@H](O)COCc4ccco4)[C@@H]3CC[C@@H]2C(=O)N1Cc1ccccc1 | 3.16 µM (active) | – | -71.1% [at 11.4 µM] (inactive) |
| Cc1ccc(S(=O)(=O)N[C@H]2COC(=O)C/C=C\[C@H](C)[C@@H](NS(=O)(=O)c3ccc(C)cc3)COC(=O)C/C=C\[C@@H]2C)cc1 | 3.98 µM (active) | – | -90.7% [at 11.4 µM] (inactive) |
| COC(=O)c1ccc(C23CC4(C2)[C@H](CN(CC2CCCCC2)[C@@H]4c2ccccc2)C3c2ccccc2)cc1 (stereo partly drawn) | 25.1 µM (active) | inactive | – |
| CCC1=C2CC[C@H]3C(=O)N(CC)C(=O)[C@H]3[C@H]2[C@@]2(C)C(=NCCc3c[nH]c4ccccc34)OC(=O)N2C1=O | 3.98 µM (active) | inactive | – |
| O=C1C=C(NCCO)C(=O)c2cnccc21 | 7.94 µM (active) | inactive | – |
| C/C(CCN1CCCc2nc(C)c(C)cc21)=N\OC[C@@H](O)COCc1ccco1 | 3.98 µM (active) | – | -77.3% [at 11.4 µM] (inactive) |
| COC(=O)[C@@H]1C[C@@]2(O)[C@@H](O)[C@@H](O)[C@@H](O)C[C@H]2N1Cc1cc(OC)cc(OC)c1 | 3.16 µM (active) | inactive | – |
| CN1C[C@@H]2C(c3ccc(C(F)(F)F)cc3)C3(c4cccnc4)CC2(C3)[C@H]1c1ccccc1 (stereo partly drawn) | 7.94 µM (active) | inactive | – |
| CCC1=C(OC(=O)N(CC)CC)N2C(=O)OC(=NCCOC)[C@]2(Cc2ccccc2)[C@H]2C1=CC[C@H]1C(=O)N(C)C(=O)[C@H]12 | 7.94 µM (active) | inactive | – |
| Cc1ccc(S(=O)(=O)N[C@H]2COC(=O)CC=C[C@@H](C)[C@H]3C=C[C@H](O)[C@@H](COC(=O)CC=C[C@H]2C)O3)cc1 | 3.16 µM (active) | – | -86.3% [at 11.4 µM] (inactive) |
| CCC1=C(OC(=O)N(CC)CC)N2C(=O)OC(=NCCOC)[C@]2(Cc2ccccc2)[C@H]2C1=CC[C@H]1C(=O)NC(=O)[C@H]12 | 6.31 µM (active) | inactive | – |
| Clc1ccc(C2[C@H]3CN(Cc4cccnc4)[C@H](c4ccccc4)C34CC2(c2cccnc2)C4)cn1 (stereo partly drawn) | 2.51 µM (active) | inactive | – |
| C/C(CCN1CCCCc2nc(C)c(C)cc21)=N\O[C@@H](C)CN1CCCc2nc(C)c(C)cc21 | 3.16 µM (active) | – | -61.2% [at 11.4 µM] (inactive) |
| COC(=O)[C@@H]1C[C@H]2CC[C@H](O)C[C@H]2N1Cc1ccccc1OS(=O)(=O)c1ccc(C)cc1 | 2 µM (active) | inactive | – |
| CCC1=C2CC[C@H]3C(=O)N(CC(=O)OC)C(=O)[C@H]3[C@H]2[C@@]2(C)C(=NCCc3c[nH]c4ccccc34)OC(=O)N2C1=O | 6.31 µM (active) | inactive | – |
| CCC1=C2CC[C@H]3C(=O)N(CC(=O)OC)C(=O)[C@H]3[C@H]2[C@@]2(Cc3ccccc3)C(=NCCc3c[nH]c4ccccc34)OC(=O)N2C1=O | 1.26 µM (active) | inactive | – |
| CCC1=C2CC[C@H]3C(=O)N(c4ccccc4)C(=O)[C@H]3[C@H]2[C@@]2(Cc3ccccc3)C(=NCCc3c[nH]c4ccccc34)OC(=O)N2C1=O | 1.26 µM (active) | inactive | – |
| C/C(CCN1CCc2nc(-c3ccccc3)c(-c3ccccc3)cc2C1)=N\O[C@@H](C)CN1CCCCc2nc(C)c(C)cc21 | 3.98 µM (active) | – | -84.8% [at 11.4 µM] (inactive) |
| CCc1cc2c(nc1CC)CCN(CC/C(C)=N/O[C@@H](C)c1cc(-c3c(C)cc(C)cc3C)no1)C2 | 3.98 µM (active) | – | -69% [at 11.4 µM] (inactive) |
| N#Cc1ccc(C23CC4(C2)[C@H](CN(CC2CCCCC2)[C@@H]4c2ccccc2)C3c2ccccc2)cc1 (stereo partly drawn) | 15.8 µM (active) | inactive | – |
| COC(=O)C/C=C\[C@@H](C)[C@@H](/C=N\OC[C@@H](O)[C@H]1O[C@H]2OC(C)(C)O[C@H]2[C@@H]1O)NS(=O)(=O)c1ccc(C)cc1 | 3.98 µM (active) | – | -61% [at 11.4 µM] (inactive) |
| COCCN=C1OC(=O)N2C(=O)C3=C4C(C[C@H]5C(=O)N(c6ccccc6)C(=O)[C@H]5[C@H]4[C@@]12Cc1ccccc1)[C@H]1C(=O)N(c2ccccc2)C(=O)[C@H]1[C@H]3C (stereo partly drawn) | 5.01 µM (active) | inactive | – |
| CCC1=C2CC[C@H]3C(=O)N(c4ccccc4)C(=O)[C@H]3[C@H]2[C@@]2(Cc3ccccc3)C(=O)N(CC(=O)OC)C(=O)N2C1=O | 3.98 µM (active) | inactive | – |
